# Assay results published in ChEMBL document CHEMBL3988442, “University of Dundee, Small-Polar-MMV Screening Library” (2021).
# For some of these results: Results with a measured potency or affinity are listed apart.
# What was measured:
# Parameters in all cases: scale not given: direction of the effect not stated beside the values
# [1] = target: Protein translocase subunit SecA (Escherichia coli (strain K12)) (UniProt P10408); experiment: Assay to Identify E. coli SecA ATPase Inhibitors; format: functional; conditions: 30 µM
# [2] = target: T1, Ubiquitin-activating enzyme e1, putative (Leishmania donovani (strain BPK282A1)) (UniProt E9BSI1); experiment: Leishmania donovani Ubiquitin Activating Enzyme (LdE1); format: functional; conditions: 30 µM
# T1 sequence (whole entry): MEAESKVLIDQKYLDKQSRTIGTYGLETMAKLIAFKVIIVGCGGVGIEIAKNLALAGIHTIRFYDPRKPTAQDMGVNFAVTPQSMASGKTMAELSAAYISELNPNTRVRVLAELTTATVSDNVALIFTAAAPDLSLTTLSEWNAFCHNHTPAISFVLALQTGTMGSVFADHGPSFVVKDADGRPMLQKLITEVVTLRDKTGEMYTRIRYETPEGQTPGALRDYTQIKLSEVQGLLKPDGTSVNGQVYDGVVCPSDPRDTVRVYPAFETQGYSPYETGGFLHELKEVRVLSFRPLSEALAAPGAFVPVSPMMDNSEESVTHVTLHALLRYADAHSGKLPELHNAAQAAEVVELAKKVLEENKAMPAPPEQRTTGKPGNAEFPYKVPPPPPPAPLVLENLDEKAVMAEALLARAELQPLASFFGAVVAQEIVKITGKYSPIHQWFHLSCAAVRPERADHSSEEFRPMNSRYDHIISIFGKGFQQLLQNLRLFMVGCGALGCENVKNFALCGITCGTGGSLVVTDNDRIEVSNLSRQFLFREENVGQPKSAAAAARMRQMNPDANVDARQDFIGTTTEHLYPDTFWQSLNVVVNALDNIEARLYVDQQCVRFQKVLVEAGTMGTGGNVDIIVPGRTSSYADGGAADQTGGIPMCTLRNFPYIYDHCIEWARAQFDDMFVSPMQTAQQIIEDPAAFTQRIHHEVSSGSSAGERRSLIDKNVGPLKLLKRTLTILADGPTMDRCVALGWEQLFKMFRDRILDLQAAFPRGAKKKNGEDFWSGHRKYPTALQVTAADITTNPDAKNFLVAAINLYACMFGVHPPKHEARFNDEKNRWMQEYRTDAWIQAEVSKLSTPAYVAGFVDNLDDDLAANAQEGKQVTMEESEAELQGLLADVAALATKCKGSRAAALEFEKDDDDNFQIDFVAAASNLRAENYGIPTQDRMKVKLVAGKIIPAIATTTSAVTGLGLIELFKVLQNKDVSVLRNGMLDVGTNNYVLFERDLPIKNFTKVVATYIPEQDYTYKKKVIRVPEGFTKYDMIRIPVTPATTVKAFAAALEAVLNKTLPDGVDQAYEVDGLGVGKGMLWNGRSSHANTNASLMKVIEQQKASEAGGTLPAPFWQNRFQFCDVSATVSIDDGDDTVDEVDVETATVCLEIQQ
# [3] = target: AMP-activated protein kinase, AMPK (Homo sapiens) (UniProt P54646+O43741+P54619+Q9UGJ0+Q9Y478+Q13131+Q9UGI9); experiment: AMP-dependent Kinase enzyme assay. An in vitro enzyme assay that detects ADP turnover that is directly proportional to AMPK activity. This uses naive AMPK that is activated during the assay with MK-8722; format: functional; conditions: 30 µM
# [4] = target: Sialic acid-binding Ig-like lectin 9 (Homo sapiens) (UniProt Q9Y336); experiment: Hs-Siglec9 ALPHAscreen SOP 20170721; conditions: 10 µM
# Trypanosoma cruzi = experiment: Trypanosoma cruzi phosphomannomutase and mannose-1-phosphate guanylyltransferase assay; format: functional; conditions: 10 µM
# [5] = target: T2, Arginase-2, mitochondrial (Homo sapiens) (UniProt P78540); experiment: in vitro enzyme assay to detect the production of urea directly proportional to the activity of Arginase II; format: functional; conditions: 33.3 µM; also: in the data most compounds retested in dose-response had high values
# T2 sequence (whole entry): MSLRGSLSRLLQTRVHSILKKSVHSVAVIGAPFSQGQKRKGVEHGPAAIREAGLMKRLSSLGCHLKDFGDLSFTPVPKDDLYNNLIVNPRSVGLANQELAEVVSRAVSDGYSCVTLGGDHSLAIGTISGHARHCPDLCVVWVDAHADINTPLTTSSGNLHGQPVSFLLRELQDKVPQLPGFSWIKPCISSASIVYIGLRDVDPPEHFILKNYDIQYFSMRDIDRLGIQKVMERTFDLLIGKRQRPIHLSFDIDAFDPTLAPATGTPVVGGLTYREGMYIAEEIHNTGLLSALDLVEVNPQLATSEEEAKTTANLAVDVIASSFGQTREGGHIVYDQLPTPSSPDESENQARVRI
# [6] = target: T3, Proteasome subunit beta (Trypanosoma cruzi) (UniProt O96673); experiment: Trypanosoma cruzi proteasome chymotrypsin-like activity (TcProtChymo) assay.; also: in the data most compounds retested in dose-response had high values; format: functional; conditions: 9.37 µM
# T3 sequence (whole entry): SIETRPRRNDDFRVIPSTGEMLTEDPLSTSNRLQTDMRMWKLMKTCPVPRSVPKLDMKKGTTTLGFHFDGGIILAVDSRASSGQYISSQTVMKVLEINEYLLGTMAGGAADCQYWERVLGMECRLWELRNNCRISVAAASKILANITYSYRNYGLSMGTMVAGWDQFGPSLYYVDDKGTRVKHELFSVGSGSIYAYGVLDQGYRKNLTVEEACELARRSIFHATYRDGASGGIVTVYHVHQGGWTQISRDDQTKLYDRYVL
# Homo sapiens = species on record: Homo sapiens; experiment: To identify inhibition of the IFN signalling (Jak-Stat) pathway via expression of an eGFP reporter gene under the control of an IFN-stimulated response element (ISRE) containing MxA promoter.; format: functional; conditions: 30 µM
# [7] = target: T4, Tyrosyl-tRNA synthetase, putative (Trypanosoma cruzi (strain CL Brener)) (UniProt Q4DSP6); experiment: Trypanosoma cruzi tyrosyl tRNA synthetase (TcYRS) _High Tyrosine SOP; format: functional; conditions: 30 µM; also: in the data most compounds retested in dose-response had high values
# T4 sequence (whole entry): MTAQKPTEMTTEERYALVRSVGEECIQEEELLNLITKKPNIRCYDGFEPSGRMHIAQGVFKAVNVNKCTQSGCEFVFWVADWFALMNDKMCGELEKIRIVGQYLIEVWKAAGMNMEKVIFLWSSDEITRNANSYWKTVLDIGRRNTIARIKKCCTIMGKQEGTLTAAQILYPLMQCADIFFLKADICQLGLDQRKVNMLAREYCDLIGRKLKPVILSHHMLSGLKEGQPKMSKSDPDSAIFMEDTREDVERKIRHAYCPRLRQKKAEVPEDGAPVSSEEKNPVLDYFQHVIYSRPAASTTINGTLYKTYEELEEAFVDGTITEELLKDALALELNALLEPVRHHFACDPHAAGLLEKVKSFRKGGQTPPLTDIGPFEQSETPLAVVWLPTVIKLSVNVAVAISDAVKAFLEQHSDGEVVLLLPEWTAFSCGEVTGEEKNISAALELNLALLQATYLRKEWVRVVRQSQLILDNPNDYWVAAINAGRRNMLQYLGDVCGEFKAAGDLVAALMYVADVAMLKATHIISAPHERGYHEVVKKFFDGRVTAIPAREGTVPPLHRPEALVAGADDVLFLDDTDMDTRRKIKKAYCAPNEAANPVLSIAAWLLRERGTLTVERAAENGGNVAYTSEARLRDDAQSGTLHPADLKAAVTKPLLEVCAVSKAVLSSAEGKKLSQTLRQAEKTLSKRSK
# [8] = target: T4, Tyrosyl-tRNA synthetase, putative (Trypanosoma cruzi (strain CL Brener)); experiment: Trypanosoma cruzi tyrosyl tRNA synthetase (TcYRS) SOP; format: functional; conditions: 30 µM
# [9] = target: Chromo domain-containing protein 1 (Saccharomyces cerevisiae (strain ATCC 204508 / S288c) (Baker's yeast)) (UniProt P32657); experiment: ScCHD-1 Enzyme Inhibition Assay; format: functional; conditions: 30 µM; also: in the data most compounds retested in dose-response had high values
# Chromo domain-containing protein 1 (Saccharomyces cerevisiae (strain ATCC 204508 / S288c) (Baker's yeast)), sequence (P32657 whole entry, the tested form may be a part): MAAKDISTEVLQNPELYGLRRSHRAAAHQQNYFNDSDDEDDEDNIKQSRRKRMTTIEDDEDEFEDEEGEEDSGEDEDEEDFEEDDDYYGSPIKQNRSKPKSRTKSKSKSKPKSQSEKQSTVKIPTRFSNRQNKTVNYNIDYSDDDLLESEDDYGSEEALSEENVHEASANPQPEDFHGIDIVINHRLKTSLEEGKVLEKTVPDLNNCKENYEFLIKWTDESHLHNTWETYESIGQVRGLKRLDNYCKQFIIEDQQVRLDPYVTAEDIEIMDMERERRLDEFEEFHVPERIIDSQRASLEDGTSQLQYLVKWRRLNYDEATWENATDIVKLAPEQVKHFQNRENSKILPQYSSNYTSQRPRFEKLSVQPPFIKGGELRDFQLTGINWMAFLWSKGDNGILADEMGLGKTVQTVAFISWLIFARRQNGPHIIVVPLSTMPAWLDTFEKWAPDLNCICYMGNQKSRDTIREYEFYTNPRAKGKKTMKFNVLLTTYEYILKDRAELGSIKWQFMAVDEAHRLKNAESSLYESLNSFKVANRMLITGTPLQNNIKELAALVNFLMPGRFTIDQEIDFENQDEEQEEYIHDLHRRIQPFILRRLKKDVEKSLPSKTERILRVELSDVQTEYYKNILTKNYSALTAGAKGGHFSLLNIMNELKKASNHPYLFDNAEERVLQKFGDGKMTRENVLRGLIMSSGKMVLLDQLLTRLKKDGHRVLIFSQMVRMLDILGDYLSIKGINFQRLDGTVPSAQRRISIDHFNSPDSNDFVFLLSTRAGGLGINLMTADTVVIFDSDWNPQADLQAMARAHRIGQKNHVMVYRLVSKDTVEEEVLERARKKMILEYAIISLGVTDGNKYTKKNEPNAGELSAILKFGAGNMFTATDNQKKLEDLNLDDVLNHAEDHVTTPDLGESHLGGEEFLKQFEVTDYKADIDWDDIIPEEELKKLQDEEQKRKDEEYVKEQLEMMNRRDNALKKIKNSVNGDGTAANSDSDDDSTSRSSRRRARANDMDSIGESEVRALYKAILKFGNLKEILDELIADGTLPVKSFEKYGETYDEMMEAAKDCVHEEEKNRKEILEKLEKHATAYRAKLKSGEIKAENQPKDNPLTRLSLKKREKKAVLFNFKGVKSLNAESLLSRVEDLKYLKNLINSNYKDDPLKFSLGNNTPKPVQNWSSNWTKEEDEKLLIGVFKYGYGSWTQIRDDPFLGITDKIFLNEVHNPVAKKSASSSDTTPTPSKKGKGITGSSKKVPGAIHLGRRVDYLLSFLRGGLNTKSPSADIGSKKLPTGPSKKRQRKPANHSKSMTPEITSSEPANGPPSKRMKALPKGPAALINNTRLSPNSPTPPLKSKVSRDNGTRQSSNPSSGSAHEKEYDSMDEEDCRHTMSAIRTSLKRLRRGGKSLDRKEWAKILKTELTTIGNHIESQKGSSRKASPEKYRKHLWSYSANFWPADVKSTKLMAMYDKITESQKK
# Sialic acid-binding Ig-like lectin 9 (Homo sapiens), sequence (Q9Y336 whole entry): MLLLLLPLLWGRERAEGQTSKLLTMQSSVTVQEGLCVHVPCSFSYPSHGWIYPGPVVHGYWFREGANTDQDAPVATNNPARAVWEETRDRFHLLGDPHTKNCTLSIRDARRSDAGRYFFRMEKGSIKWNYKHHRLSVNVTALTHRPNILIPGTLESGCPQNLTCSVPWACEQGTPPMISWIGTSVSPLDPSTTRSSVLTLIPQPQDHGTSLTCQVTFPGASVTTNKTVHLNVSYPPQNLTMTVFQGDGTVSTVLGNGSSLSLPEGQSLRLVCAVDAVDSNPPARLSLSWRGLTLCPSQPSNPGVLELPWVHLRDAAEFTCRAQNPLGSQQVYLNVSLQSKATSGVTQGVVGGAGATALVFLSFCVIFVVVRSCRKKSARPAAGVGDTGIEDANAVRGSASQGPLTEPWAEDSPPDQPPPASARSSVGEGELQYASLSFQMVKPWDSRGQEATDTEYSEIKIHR
# Protein translocase subunit SecA (Escherichia coli (strain K12)), sequence (P10408 whole entry): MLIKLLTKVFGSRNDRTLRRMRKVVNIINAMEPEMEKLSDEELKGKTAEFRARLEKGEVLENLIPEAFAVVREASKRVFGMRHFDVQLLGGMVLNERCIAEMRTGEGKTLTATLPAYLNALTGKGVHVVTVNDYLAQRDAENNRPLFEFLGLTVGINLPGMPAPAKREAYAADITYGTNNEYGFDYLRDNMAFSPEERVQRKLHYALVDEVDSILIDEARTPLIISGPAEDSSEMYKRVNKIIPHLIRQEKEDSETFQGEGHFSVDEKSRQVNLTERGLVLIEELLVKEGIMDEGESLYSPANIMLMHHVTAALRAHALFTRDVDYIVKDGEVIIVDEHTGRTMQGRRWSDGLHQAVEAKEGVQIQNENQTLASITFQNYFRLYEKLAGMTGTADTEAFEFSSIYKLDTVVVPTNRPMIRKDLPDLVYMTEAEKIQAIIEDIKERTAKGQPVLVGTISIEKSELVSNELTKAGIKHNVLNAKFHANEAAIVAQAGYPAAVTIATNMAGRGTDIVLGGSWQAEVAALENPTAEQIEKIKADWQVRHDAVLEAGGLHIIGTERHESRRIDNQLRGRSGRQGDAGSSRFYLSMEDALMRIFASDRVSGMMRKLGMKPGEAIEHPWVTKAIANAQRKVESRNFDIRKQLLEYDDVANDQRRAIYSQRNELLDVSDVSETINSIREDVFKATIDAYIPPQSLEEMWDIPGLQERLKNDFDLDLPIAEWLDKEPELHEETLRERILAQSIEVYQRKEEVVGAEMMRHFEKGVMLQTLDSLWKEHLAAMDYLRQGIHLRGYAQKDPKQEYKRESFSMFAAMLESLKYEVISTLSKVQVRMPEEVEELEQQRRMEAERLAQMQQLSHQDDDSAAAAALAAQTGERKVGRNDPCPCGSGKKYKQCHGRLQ
SMILES,Percent Effect [1],Percent Effect [2],Percent Effect [3],Percent Effect [4],Percent Effect (Trypanosoma cruzi),Percent Effect [5],Percent Effect [6],Percent Effect (Homo sapiens),Percent Effect [7],Percent Effect [8],Percent Effect [9]
CCc1c(C)nc2n(c1=O)CC(C(=O)Nc1nc3c(s1)CCCC3)CS2 (stereo not given),-2.52%,13%,6.33%,7.47%,2.86%,-4.52%,7.66%,18.6%,6.35%,14.1%,-8.32%
Cc1cnn(CC2CN(c3ncnc4ccccc34)CCO2)c1 (stereo not given),-1.94%,-7.59%,1.23%,9.68%,8.03%,-1.14%,1.39%,37.6%,1.48%,1.27%,-3.24%
CN1CCN(c2nc(O)c3c(-c4ccccn4)ccnc3n2)CC1,-4.77%,0%,6.93%,2.2%,-2.24%,-7.1%,18.1%,-16.4%,6.38%,10.4%,-7.72%
Cc1nc(CN2C(=O)CCC23CCN(c2ncccn2)CC3)cs1,-1.55%,16%,-2.28%,4.1%,5.02%,-54.7%,19.3%,-8.11%,5.21%,5%,-8.28%
Cc1cnn(CCNCc2csc(-c3ccc4c(c3)OCO4)n2)c1,-4.64%,-13.2%,-1.92%,-4.07%,-5.83%,2.68%,11.2%,24%,1.47%,4.88%,18%
CCN1CCCN(C(=O)c2cnc(OC(C)C)c(Cl)c2)CC1,-2.83%,-8.22%,9.83%,-2.64%,-15.9%,-1.2%,3.68%,6.45%,1.04%,-30.9%,1.65%
COCCO[C@@H]1C[C@H]2CN(C(=O)c3cnccn3)CCN2C1,-2.84%,5.33%,-0.698%,4.55%,-0.965%,-39.6%,4.79%,-8.37%,0%,-15%,-3.81%
Cc1ccc(NC(=O)N2CCOC(C)C2)cc1Cl (stereo not given),-0.48%,16.4%,-5.38%,4.84%,2.58%,-6.39%,26.6%,10.5%,7.29%,21%,-3.19%
COCc1cccc(CNCc2c(C)nn(C)c2N(C)C)c1,-6.8%,18.9%,-21.5%,9.53%,7.64%,-4.01%,12.4%,4.56%,7.39%,23.5%,-13.6%
CC(C)C(=O)NCC(=O)N(C)C1CCCN(C2Cc3ccccc3C2)C1 (stereo not given),0.272%,8.11%,-4.7%,3.43%,-3.48%,0.476%,14.3%,11.7%,-1.59%,-26.8%,-2.54%
Cc1ccc(CNC(=O)CN2CCN(CC(O)c3ccco3)CC2)cc1 (stereo not given),-2.27%,20.8%,-4.52%,-0.747%,0.0986%,-1.94%,9.4%,7.63%,4.23%,24.4%,-10.3%
CCn1cc(CN2CCCC(CO)(CCc3ccccc3)C2)c(C)n1 (stereo not given),-3.86%,8.11%,-1.51%,28.3%,5.18%,18.1%,12.1%,-7.2%,0%,11.1%,-12.5%
Cc1ccc(C(=O)N2CCSCC2)cc1NC(=O)Cn1cncn1,-4.05%,16.4%,-5.58%,10.2%,7.74%,-7.98%,17.6%,-4.75%,6.25%,18.5%,-7.01%
CC(C)[C@H](NC(=O)NC1CCS(=O)(=O)C1)C(=O)Nc1cccnc1 (stereo not given in full),1.55%,9.33%,-0.824%,-4.96%,-3.34%,-8.28%,13.1%,17.4%,3.17%,12.8%,-7.36%
CNc1cncc(C2CCCN2Cc2ccccn2)n1 (stereo not given),-2.75%,-4.05%,3.64%,7.85%,2.37%,1.62%,29.5%,-2.5%,9.68%,9.09%,-18.3%
Cc1noc([C@H]2COC[C@H]3CN(C(=O)Cc4ccc(F)cc4)C[C@H]32)n1,-6.71%,10.8%,-2.57%,13.3%,3.91%,3.75%,7.18%,-8.46%,5.94%,11%,-1.22%
CCN(CC)c1ccc(C(=O)N(C)Cc2c(C)noc2C)cn1,-4.04%,10.5%,-4.84%,-2.69%,-7%,10.1%,-5.84%,10.8%,3.45%,11.1%,-1.15%
Cc1cccc2[nH]c(C3CCN(C(=O)c4ccnn4C)CC3)nc12,-4.98%,7.79%,3.06%,3.85%,-4.62%,-23.4%,15.1%,2.04%,9.68%,13.6%,-3.54%
CC(C)CN1CCN(C(=O)Nc2cc(C(F)(F)F)c[nH]c2=O)CC1,-3.29%,2.6%,6.98%,4.09%,-2.06%,2.13%,3.55%,20.1%,5.83%,12.2%,-7.11%
CC(C)c1nn(C)c(N2CCOCC2)c1CN[C@H](C)CO,-5.92%,7.89%,-9.46%,-5.12%,-1.96%,1.44%,3.3%,-5.23%,5.42%,6.17%,-4.66%
